The source made the active and inactive calls. Unless noted, no rule for the calls is given here.
Columns and labels:
[1] = resazurin metabolic signal in HepG2 cells – cell-based, resazurin fluorescence, 24 h, PK04 Diversity Set, profiling panel (AID 1172); settings: HepG2 viability, higher = more signal
[2] = budding yeast growth changes without added modifier – OD600, strain BY4716, 24 h, basal condition, primary screen (AID 1173); settings: S. cerevisiae BY4716 growth, OD600, 24 h; higher = more signal, called active from +8 up or from −8 down
[3] = viability profiling in MM1S myeloma cells – cell-based, resazurin fluorescence, basal, 24 h, PK04 Diversity Set, profiling panel (AID 1174); settings: higher = more signal, called active from +8 up or from −8 down;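 also: MM1S multiple myeloma cell line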
[4] = target: Dihydroorotate dehydrogenase (quinone), mitochondrial (Plasmodium falciparum (isolate 3D7)) (UniProt Q08210); assay: inhibition of P. falciparum DHODH – biochemical, C-terminal His tag, absorbance 600 nm, primary screen (AID 1175); settings: PfDHODH enzyme, DCIP absorbance 600 nm; higher = more signal, called active from +8 up or from −8 down;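 also: recombinant parasite enzyme with a five histidine tag at its C terminus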
[5] = inhibition of PAO1 biofilm formation – strain PAO1, LB-PBS medium, absorbance 600 nm, primary screen (AID 1176); settings: P. aeruginosa PAO1 growth/biofilm, A600, 12 h; higher = more signal
[6] = growth modulation of vineyard yeast isolate – strain RM11-1a, OD600, basal, 24 h, primary screen (AID 1177);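 also: cultures grown under basal conditions with no added stressor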; settings: S. cerevisiae RM11-1a growth, OD600, 24 h; higher = more signal, called active from +8 up or from −8 down
[7] = growth of efflux-deficient E. coli DRC39 – strain DRC39, OD650, 24 h, E. coli filamentation inducers, primary screen (AID 1178);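 also: growth measured as culture turbidity by optical density at 650 nm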; settings: E. coli DRC39 acrAB, higher = more signal, called active from +8 up or from −8 down
[8] = growth of efflux-deficient E. coli DRC39 – strain DRC39, OD650, 48 h, E. coli filamentation inducers, primary screen (AID 1179);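 also: screen aims at cell division blockers that make cells filament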; settings: E. coli DRC39 delta-acrAB growth, higher = more signal, called active from +8 up or from −8 down
[9] = viability profiling in RPMI8226 myeloma cells – cell-based, resazurin fluorescence, basal, 24 h, PK04 Diversity Set, profiling panel (AID 1180); settings: higher = more signal;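 also: RPMI8826 multiple myeloma cell line at 5000 cells per well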
[10] = target: E3 ubiquitin-protein ligase XIAP (Homo sapiens) (UniProt P98170); assay: small molecules binding XIAP protein – biophysical, small-molecule microarray, fluorescence 635 nm, primary screen (AID 1181); settings: higher = more signal;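 also: score merges 667 nm emission and signal to noise over triplicate slides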
[11] = test system: XIP peptide (Xip251-270) binding; assay: XIP fragment 251-270 binding compounds – biochemical, small-molecule microarray, fluorescence 635/667 nm, 0.1 µg/mL protein, primary screen (AID 1182); settings: fluorescent protein binding, 635 nm, higher = more signal, called active from +8 up or from −8 down
XIP peptide (Xip251-270) = assay: compounds binding XIP fragment 251-270 – biochemical, small-molecule microarray, fluorescence 635/667 nm, 0.5 µg/mL protein, primary screen (AID 1183); settings: fluorescence 635 nm, higher = more signal
[12] = blood-stage malaria parasite viability loss – strain 3D7, DAPI fluorescence, 100 nL, primary screen (AID 1184);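 also: parasites grown inside human red blood cells in medium with human serum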; settings: P. falciparum 3D7 growth, 3 d, higher = more signal
[13] = target: Homeobox protein Hox-A13 (Mus musculus) (UniProt Q62424); assay: disruptors of Hoxa13 oligonucleotide interaction – biochemical, fluorescence polarization, labeled oligonucleotide, primary screen (AID 1185); settings: Hoxa13:DNA binding, 15 min, higher = more signal, called active from +8 up or from −8 down
[14] = blockers of DNA damage checkpoint Chk1 activation – imaging, HeLa, hydroxyurea, phospho-Chk1 antibody, percent positive cells, primary screen (AID 1186); settings: hydroxyurea-induced phospho-Chk1 immunofluorescence imaging, higher = more signal
[15] = blockers of DNA damage checkpoint Chk1 activation – imaging, HeLa, hydroxyurea, phospho-Chk1 nuclear intensity, primary screen (AID 1187); settings: hydroxyurea-induced phospho-Chk1 immunofluorescence imaging, higher = more signal

Chain of E3 ubiquitin-protein ligase XIAP (Homo sapiens) (P98170 whole entry, looked up, the tested form may be a part): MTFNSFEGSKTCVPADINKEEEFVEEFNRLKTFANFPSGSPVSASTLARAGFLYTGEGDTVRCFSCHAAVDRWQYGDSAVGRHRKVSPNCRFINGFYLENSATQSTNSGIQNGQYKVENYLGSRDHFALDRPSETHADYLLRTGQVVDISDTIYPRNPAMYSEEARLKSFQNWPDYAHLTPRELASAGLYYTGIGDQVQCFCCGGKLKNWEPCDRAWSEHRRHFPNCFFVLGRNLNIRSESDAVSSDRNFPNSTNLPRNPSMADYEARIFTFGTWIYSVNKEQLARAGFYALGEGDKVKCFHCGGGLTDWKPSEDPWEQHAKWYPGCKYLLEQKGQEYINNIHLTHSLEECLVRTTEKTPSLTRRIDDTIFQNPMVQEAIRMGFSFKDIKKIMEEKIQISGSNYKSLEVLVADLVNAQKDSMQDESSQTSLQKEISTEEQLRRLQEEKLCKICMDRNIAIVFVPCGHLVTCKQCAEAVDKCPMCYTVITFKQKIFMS
Chain of Homeobox protein Hox-A13 (Mus musculus) (Q62424 whole entry, looked up): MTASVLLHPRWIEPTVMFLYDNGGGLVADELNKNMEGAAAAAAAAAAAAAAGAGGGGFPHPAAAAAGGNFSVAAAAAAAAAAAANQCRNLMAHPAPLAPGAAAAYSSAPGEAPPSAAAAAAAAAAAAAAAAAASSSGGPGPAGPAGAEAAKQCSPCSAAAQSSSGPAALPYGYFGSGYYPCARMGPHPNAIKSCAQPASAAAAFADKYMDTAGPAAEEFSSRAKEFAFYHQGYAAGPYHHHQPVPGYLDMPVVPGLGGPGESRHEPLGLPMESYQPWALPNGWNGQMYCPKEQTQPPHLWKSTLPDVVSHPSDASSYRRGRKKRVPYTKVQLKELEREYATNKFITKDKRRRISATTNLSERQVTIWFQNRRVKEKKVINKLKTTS
Chain of Dihydroorotate dehydrogenase (quinone), mitochondrial (Plasmodium falciparum (isolate 3D7)) (Q08210 whole entry, looked up): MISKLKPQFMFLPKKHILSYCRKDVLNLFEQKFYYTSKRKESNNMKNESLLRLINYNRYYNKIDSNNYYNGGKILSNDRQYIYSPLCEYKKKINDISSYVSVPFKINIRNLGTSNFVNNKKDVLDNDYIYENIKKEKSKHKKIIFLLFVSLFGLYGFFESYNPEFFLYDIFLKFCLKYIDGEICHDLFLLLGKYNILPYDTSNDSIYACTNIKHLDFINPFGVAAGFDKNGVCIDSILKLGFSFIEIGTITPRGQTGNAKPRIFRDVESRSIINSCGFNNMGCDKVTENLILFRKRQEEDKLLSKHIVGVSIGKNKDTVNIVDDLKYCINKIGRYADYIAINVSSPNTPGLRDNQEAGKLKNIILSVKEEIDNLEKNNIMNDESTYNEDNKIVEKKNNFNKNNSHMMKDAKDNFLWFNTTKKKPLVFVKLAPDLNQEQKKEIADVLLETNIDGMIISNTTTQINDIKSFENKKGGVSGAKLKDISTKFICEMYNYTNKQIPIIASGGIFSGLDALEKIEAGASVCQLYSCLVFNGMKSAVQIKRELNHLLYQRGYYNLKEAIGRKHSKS

Row | SMILES | z-score [1] | z-score [2] | z-score [3] | composite z-score [4] | z-score [5] | z-score [6] | z-score [7] | z-score [8] | z-score [9] | composite z-score [10] | composite z-score [11] | composite z-score (XIP peptide (Xip251-270)) | z-score [12] | z-score [13] | z-score [14] | z-score [15]
1 | COCCCNC(=O)[C@]1(Cc2ccccc2CN=[N+]=[N-])N=C(c2ccc(OCCCO)cc2)O[C@@H]1c1ccccc1 | 1.27 | -0.682 (inactive) | -1.48 (inactive) | 0.633 (inactive) | -0.441 (inactive) | 0.916 (inactive) | 1.18 (inactive) | 0.422 (inactive) | -3.11 | 0.216 | 0.0968 (inactive) | 0.598 | -2.41 | -6.44 (inactive) | -0.401 (inactive) | -0.24 (inactive)
2 | C[C@H]1ON(c2ccc(C(=O)OC(C)(C)C)cc2)[C@@H](c2ccc(O)cc2)[C@@H]1C(=O)N1C(=O)OC[C@@H]1c1ccccc1 | -0.319 | -0.407 (inactive) | -0.263 (inactive) | 0.314 (inactive) | 0.294 (inactive) | 0.759 (inactive) | -0.563 (inactive) | -0.148 (inactive) | -0.782 | 0.0029 | 0.0197 (inactive) | 0.446 | -1.47 | -4.21 (inactive) | 0.148 (inactive) | 0.062 (inactive)
3 | CC=CC(O)C1C=CC2C(=O)N(C)C(=O)C2N1N1CCCCC1 (stereo not drawn) | -0.245 | 0.383 (inactive) | -0.986 (inactive) | -0.811 (inactive) | 0.378 (inactive) | -0.714 (inactive) | -1.07 (inactive) | -0.923 (inactive) | -1.36 | -0.114 | 0.102 (inactive) | 0.759 | 0.884 | -7.38 (inactive) | 0.436 (inactive) | -0.297 (inactive)
4 | CCCCN1CC=CC23O[C@@H]4/C=C\CCC(C)OC(=O)C4[C@H]2C(=O)N(CCCCCCO)[C@@H]3C1=O (stereo partly drawn) | 0.634 | 0.14 (inactive) | 0.234 (inactive) | -0.524 (inactive) | 0.109 (inactive) | 0.432 (inactive) | 0.666 (inactive) | 0.544 (inactive) | 0.981 | 0.0081 | 0.879 (inactive) | 0.0096 | 0.11 | -4.7 (inactive) | -0.494 (inactive) | 0.339 (inactive)
5 | CC(C)N1C(=O)[C@@]2(c3ccc([N+](=O)[O-])cc3)CC(=O)N(C3CCCCC3)[C@@H]2c2ccc(CO)cc21 | 1.86 | 0.833 (inactive) | 0.927 (inactive) | -13.8 (active) | -0.0065 (inactive) | -0.466 (inactive) | 0.026 (inactive) | -0.303 (inactive) | 0.833 | 0.0037 | 0.888 (inactive) | 0.287 | 0.501 | 0.0267 (inactive) | -0.135 (inactive) | -0.141 (inactive)
6 | COc1ccc([Si](C)(C)[C@H]2[C@H](CCn3cc([C@H](O)c4ccccc4)nn3)O[C@@]3(C(=O)N(Cc4ccc(N5CCC5=O)cc4)c4ccccc43)[C@@H]2C)cc1 | -0.225 | 0.309 (inactive) | -0.771 (inactive) | 0.65 (inactive) | 0.401 (inactive) | 1.07 (inactive) | 0.0302 (inactive) | -0.422 (inactive) | -0.0897 | -0.022 | 0.588 (inactive) | 0.576 | -1.87 | -2.79 (inactive) | -0.162 (inactive) | -0.628 (inactive)
7 | O=C1OCCC=C[C@H]2OC34C=CCN(c5ccc(Cl)cc5)C(=O)[C@H]3N(CCCCCO)C(=O)[C@@H]4C12 (stereo partly drawn) | 1.25 | -0.508 (inactive) | 0.89 (inactive) | -0.417 (inactive) | -0.525 (inactive) | -0.429 (inactive) | 1.68 (inactive) | 1.83 (inactive) | 0.599 | 0.23 | 0.445 (inactive) | -0.342 | 0.684 | -5.82 (inactive) | 0.578 (inactive) | 0.434 (inactive)
8 | COc1ccc([Si](C)(C)[C@H]2[C@H](CCn3cc(CCO)nn3)O[C@@]3(C(=O)N(Cc4ccc(N5C(=O)c6cccc7cccc5c67)cc4)c4ccccc43)[C@@H]2C)cc1 | -2.42 | 0.0502 (inactive) | -5.99 (inactive) | -1.14 (inactive) | 0.519 (inactive) | 1.66 (inactive) | 0.528 (inactive) | 0.251 (inactive) | -5.65 | 0.0636 | 0.146 (inactive) | 0.625 | -2.28 | -3.7 (inactive) | -0.771 (inactive) | -0.923 (inactive)
9 | COC(=O)[C@@]1(Cc2ccccc2)[C@H]2c3cc(C(=O)N4CCCC4)n(Cc4ccsc4Br)c3C[C@H]2CN1C(=O)c1ccccc1 | -1.08 | 0.666 (inactive) | -0.686 (inactive) | -0.876 (inactive) | -0.0703 (inactive) | 1.15 (inactive) | -0.28 (inactive) | 0.139 (inactive) | -3.12 | 0.218 | 0.427 (inactive) | 0.77 | -1.16 | -3.29 (inactive) | 0.17 (inactive) | 0.498 (inactive)
10 | CCOC(=O)C1=CC[C@@H](c2ccc([N+](=O)[O-])cc2)N(S(=O)(=O)c2ccc(C)cc2)[C@H]1c1ccccc1 | 0.468 | 2.52 (inactive) | 0.541 (inactive) | 0.914 (inactive) | 0.229 (inactive) | 0.901 (inactive) | -0.72 (inactive) | -0.445 (inactive) | 0.546 | -0.124 | 0.353 (inactive) | 0.552 | -1.41 | 2.35 (inactive) | -0.137 (inactive) | -0.3 (inactive)
11 | O=c1cccc(-c2ccc(C(F)(F)F)cc2)o1 | -0.0559 | -9.38 (active) | 0.0889 (inactive) | -0.723 (inactive) | 0.0767 (inactive) | -0.962 (inactive) | -0.865 (inactive) | -0.325 (inactive) | 0.263 | 0.0535 | 0.338 (inactive) | -0.256 | 1.39 | -1.7 (inactive) | 0.264 (inactive) | 0.197 (inactive)
12 | C=C[C@@H](COC(C)=O)NS(=O)(=O)c1ccc(Br)cc1 | -1.44 | -11.8 (active) | -1.82 (inactive) | -0.502 (inactive) | -0.152 (inactive) | 0.628 (inactive) | -0.528 (inactive) | 0.0818 (inactive) | -0.978 | -0.184 | 0.0525 (inactive) | 0.113 | 0.4 | 0.34 (inactive) | -0.249 (inactive) | -0.227 (inactive)
13 | CCCC[C@@H]1C[C@H]1[C@@H](NC(=O)c1ccccc1)c1ccc(Cl)cc1 | 1.18 | 0.127 (inactive) | 0.696 (inactive) | -0.402 (inactive) | 0.495 (inactive) | -0.359 (inactive) | -1.11 (inactive) | -0.324 (inactive) | 1.51 | 0.0049 | -0.778 (inactive) | -2.03 | -0.385 | -3.04 (inactive) | 0.413 (inactive) | -0.524 (inactive)
14 | CC(CO)N1C(=O)[C@@H]2C3C(=O)OCCC/C=C\[C@H]3OC23C=CCN(Cn2nnc4ccccc42)C(=O)[C@@H]13 (stereo partly drawn) | 0.256 | -0.159 (inactive) | 0.595 (inactive) | -2.72 (inactive) | 0.205 (inactive) | 0.549 (inactive) | 0.935 (inactive) | 0.829 (inactive) | 0.605 | 0.0511 | -0.584 (inactive) | 0.475 | 0.357 | -2.97 (inactive) | -0.235 (inactive) | 0.103 (inactive)
15 | C[C@H]1C2=C3C(CC[C@H]4C(OCc5ccc(F)cc5C(F)(F)F)OC[C@](C)([C@@H]34)N(C(=O)OC(C)(C)C)C2)C2COC(=O)OCC21 (stereo partly drawn) | -1.33 | -0.0764 (inactive) | -1.43 (inactive) | -0.047 (inactive) | 0.371 (inactive) | 0.235 (inactive) | -0.698 (inactive) | -0.398 (inactive) | -1.18 | 0.572 | 0.172 (inactive) | 0.551 | -0.121 | -3.49 (inactive) | 0.671 (inactive) | 0.439 (inactive)
16 | CCOC(=O)C[C@H]1[C@H](OC(=O)c2ccc(C(=O)c3ccccc3)cc2)[C@@H](NC(=O)c2ccc3ccccc3c2)c2cc(OCCCO)ccc2N1C(=O)c1ccccc1 | -0.55 | -0.592 (inactive) | -0.377 (inactive) | -0.46 (inactive) | 0.055 (inactive) | -0.617 (inactive) | 0.347 (inactive) | 0.212 (inactive) | -0.539 | -0.0367 | 1.39 (inactive) | 0.444 | 1.45 | -0.683 (inactive) | 0.451 (inactive) | 0.0368 (inactive)
17 | C=CC[C@]12N=C(c3ccc(OCCCO)cc3)O[C@H]1c1ccccc1N(C)C2=O | -0.782 | -1.62 (inactive) | -1.54 (inactive) | 0.582 (inactive) | 0.345 (inactive) | 1.27 (inactive) | 0.105 (inactive) | -0.487 (inactive) | -1.28 | -0.031 | 2.91 (inactive) | 0.842 | -2.33 | -4.31 (inactive) | -0.0503 (inactive) | -0.394 (inactive)
18 | CC1CC/C=C\[C@H]2OC34C=CCN(CCN5CCOCC5)C(=O)[C@H]3N(CCO)C(=O)[C@@H]4C2C(=O)O1 (stereo partly drawn) | 0.106 | -0.158 (inactive) | 0.322 (inactive) | -0.4 (inactive) | 0.826 (inactive) | -0.585 (inactive) | -0.0987 (inactive) | -0.557 (inactive) | 0.119 | -0.128 | 0.467 (inactive) | 0.829 | 0.055 | -5.81 (inactive) | 0.0898 (inactive) | 0.139 (inactive)

Reference: PubChem BioAssay
